Source: PubChem BioAssay (NCATS)
Results filed as inconclusive are left out. Calls of active or inactive are those of the source. Unless noted, no rule for the calls is given here.

Columns and labels:
[1] = qHTS profiling of the MIPE4 collection as inhibitors of Plasmodium falciparum (3D7) proliferation (AID 743344);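 also: scaled between DMSO vehicle wells and 0.29 µM artemisinin as full inhibition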; conditions: P. falciparum 3D7 in erythrocytes, SYBR Green DNA fluorescence, 72 h; at 28.5 µM unless noted
Outline: (§1)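 Erythrocytes infected with P. falciparum (0.3% parasitemia, 2.5% hematocrit) incubated with compounds 72 h at 37 C, 5% CO2. Lysis with saponin/Triton buffer containing SYBR Green I, overnight at room temperature in the dark; DNA fluorescence (485/535 nm) normalised to 0.29 uM artemisinin and DMSO.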

[2] = qHTS profiling of the MIPE4 collection as inhibitors of Plasmodium falciparum (DD2) proliferation (AID 743345); conditions: P. falciparum Dd2 in erythrocytes, SYBR Green DNA, 72 h; at 28.5 µM unless noted
Outline: as §1

[3] = qHTS profiling of the MIPE4 collection as inhibitors of Plasmodium falciparum (DD2) proliferation (Rep 2) (AID 743346); conditions: P. falciparum Dd2 in erythrocytes, SYBR Green DNA, 72 h; at 28.5 µM unless noted
Outline: as §1

[4] = qHTS profiling of the MIPE4 collection as inhibitors of Plasmodium falciparum (HB3) proliferation (AID 743347);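 also: plate controls were DMSO vehicle wells for no effect and artemisinin wells for full effect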; conditions: P. falciparum HB3 in erythrocytes, SYBR Green DNA, 72 h; at 28.5 µM unless noted
Outline: as §1

[5] = High-throughput drug toxicity screening in the BPDCN cell line Gen2.2 (AID 1224824); conditions: Gen2.2 BPDCN cells; at 45.8 µM (top of the series) unless noted;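 also: cells exposed to compounds for 48 h before reading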
Outline: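 Gen2.2, 500 cells/well, phenol red-free RPMI/10% FBS/Pen-Strep; 48 h cpd, 37 °C/5% CO2; CTG lum, 15 min RT. Norm: DMSO = 100%, bortezomib 9.2 uM final = 0%.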

[6] = High-throughput drug toxicity screening in the BPDCN cell line Cal-1 (AID 1224825); conditions: Cal-1 BPDCN cell viability, qHTS; at 45.8 µM (top of the series) unless noted
Outline: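 Exponentially growing Cal-1 cells, 500 per well in phenol red-free RPMI with 10% FBS, were exposed to compounds for 48 h at 37 °C, 5% CO2. Viability was read by CellTiter-Glo luminescence and normalised to DMSO (100%) and 9.2 uM bortezomib (0%).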

[7] = qHTS assay for measurement of the activity of small molecule inhibitors on Zika virus induced Caspase-3 activity in human iPSC derived neural progenitor cells (hNPCs) (AID 1224857; active = well fitted inhibition curve with a large enough effect; also: % of control where 0% means no effect; nearly all actives have a fitted effect of over 65% in size)
Outline: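 Pretreat hNPCs with compound 1 h; infect ZIKV 2 FFU/cell; 6 h 37 C, 5% CO2; Caspase-Glo 3/7, 30 min RT; luminescence; normalize to no-virus and virus-only wells.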

[8] = qHTS assay for measurement of the activity of small molecule inhibitors on Zika virus induced Caspase-3 activity in human astrocytoma cells (AID 1224859; active = well fitted inhibition curve with a large enough effect;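 also: plate controls were ZIKV-infected untreated cells for no effect and uninfected cells for full effect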)
Outline: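 Human SNB-19 astrocytoma cells in RPMI 1640 with 10% FBS receive compound one hour ahead of Zika virus at 2 FFU/cell. After 6 h infection, caspase-3/7 activity is detected by Caspase-Glo luminescence.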

[9] = qHTS Screen of the MIPE 4.0 Collection Against Ewings Sarcoma (RDES) (AID 1259252; active = well fitted inhibition curve with a large enough effect; also: nearly all actives have a fitted effect of over 35% in size; also: potency is read from the fitted curve at half-maximal effect)
Outline: (§2)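 Measured: ATP luminescence (CellTiter-Glo) 10 min after reagent addition, following 48 h drug treatment. Relative luciferase units converted to percent activity, with no-cell wells as full and DMSO wells as zero inhibition.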

[10] = qHTS Screen of the MIPE 4.0 Collection Against Ewings Sarcoma (TC71) (AID 1259253; active = well fitted inhibition curve with a large enough effect; also: nearly all actives have a fitted effect of over 40% in size; also: potency is read from the fitted curve at half-maximal effect)
Outline: as §2

[11] = qHTS Screen of the MIPE 4.0 Collection Against Ewings Sarcoma (EW8) (AID 1259255; active = well fitted inhibition curve with a large enough effect; also: nearly all actives have a fitted effect of over 35% in size; also: potency is read from the fitted curve at half-maximal effect;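 as to viability: 100% = DMSO-treated cells and 0% = medium-only wells without cells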)
Outline: as §2

SMILES	parasite growth, % of DMSO control [1]	parasite growth remaining, % of DMSO control (lower = more inhibition) [2]	parasite growth, % of control (lower = inhibition) [3]	growth, % of control [4]	cell viability, % of control (lower = more cytotoxic) [5]	viability (% of control) [6]	Potency [7]	Potency [8]	Potency [9]	Potency [10]	Potency [11]
COC(=O)C=CC(=O)OC	76.2%	97.5%	71.3%	96.5%	35.4%	101%	inactive	inactive	8.33 µM (active)	18.7 µM (active)	26.4 µM (active)
CCN1CCN(C(=O)N[C@H](C(=O)N[C@@H]2C(=O)N3C(C(=O)O)=C(CSc4nnnn4C)CS[C@@H]23)c2ccc(O)cc2)C(=O)C1=O	91.3% [at 9.64 µM]	95.9% [at 9.64 µM]	57.9% [at 9.64 µM]	90.1% [at 9.64 µM]	149% [at 15.3 µM]	113% [at 15.3 µM]	inactive	inactive	inactive	inactive	inactive
O=C(Nc1nnc(-c2ccco2)o1)c1cc(-c2ccccc2)nc2ccccc12	51.6%	94.4%	42.6%	18.7%	42.4%	17.3%	inactive	inactive	16.6 µM (active)	16.6 µM (active)	23.5 µM (active)
C=CC(=O)N1CCc2ccc(-n3c(=O)ccc4cnc5ccc(-c6cnn(C)c6)cc5c43)cc21	5.53%	8.35%	8.38%	4.27%	1.99%	2.44%	inactive	inactive	6.62 µM (active)	3.32 µM (active)	3.32 µM (active)
CC(Oc1ccc(O)cc1)(P(=O)(O)O)P(=O)(O)O	64.8%	101%	64.2%	98.7%	123%	107%	inactive	inactive	inactive	inactive	inactive
CC(=O)OC[C@@H]1O[C@@H](n2ccc(=O)[nH]c2=O)[C@H](OC(C)=O)[C@H]1OC(C)=O	158%	115%	141%	250%	154%	104%	inactive	inactive	inactive	inactive	inactive
Cn1cnc(=N)c2[nH]cnc21	5.58%	6.87%	7.19%	3.51%	128%	8.73%	inactive	inactive	0.296 µM (active)	0.235 µM (active)	0.209 µM (active)
O=C(c1ccc(F)cc1)N1CCC[C@H](c2nc(-c3ccc(F)cc3)no2)C1	74.1%	94.6%	70.9%	82.2%	93.8%	111%	inactive	inactive	inactive	inactive	inactive
COc1cc(C[C@@H](CO)[C@H](CO)Cc2ccc(O)c(OC)c2)ccc1O	90.4%	100%	80.4%	96.5%	55.1%	23.4%	inactive	inactive	0.209 µM (active)	0.372 µM (active)	0.743 µM (active)
COc1cc2c(cc1O)CCC1C2CC[C@@]2(C)C1CC[C@@H]2O (stereo partly specified)	79.6%	94.6%	67%	59.7%	95.2%	10.9%	inactive	inactive	7.43 µM (active)	2.64 µM (active)	3.32 µM (active)
CC(C=CC=C(C)C=CC1=C(C)CCCC1(C)C)=CC=CC=C(C)C=CC=C(C)C=CC1=C(C)CCCC1(C)C	11.9%	92.7%	28.1%	7.95%	8%	10%	inactive	inactive	8.33 µM (active)	18.7 µM (active)	14.8 µM (active)
Oc1cc(-c2nc(-c3ccccc3)[nH]c2-c2ccncc2)ccc1Cl	5.77%	9.67%	8.42%	3.61%	3.91%	5.51%	inactive	inactive	18.7 µM (active)	26.4 µM (active)	23.5 µM (active)
Cc1cc(Nc2ncc3c(n2)N(C)C(=O)N(c2cc(NC(=O)c4cccc(C(F)(F)F)c4)ccc2C)C3)n(C)n1	7.35%	15.8%	15.8%	10.8%	11.1%	7.39%	inactive	inactive	0.418 µM (active)	0.372 µM (active)	0.833 µM (active)
N#CNC(=NCCCCCCOc1ccc(Cl)cc1)Nc1ccncc1	12.1%	35.9%	28%	3.38%	25.6%	2.53%	inactive	inactive	inactive	0.0013 µM (active)	0.003 µM (active)
CC[C@]12C=CCN3CC[C@@]4(c5cc([C@@]6(C(=O)OC)C[C@H]7C[C@@H](C(C)(F)F)CN(Cc8c6[nH]c6ccccc86)C7)c(OC)cc5N(C)[C@H]4[C@@](O)(C(=O)OC)[C@H]1OC(C)=O)[C@@H]32	17%	12.3%	24.8%	16.3%	8.97%	9.46%	inactive	inactive	0.0105 µM (active)	0.0187 µM (active)	0.0053 µM (active)
CC(C)Oc1ccc(C(=O)N[C@H](CNC(=O)CN(C)C)Cc2ccc(-c3cn4cccc([C@H](C)O)c4n3)cc2)cc1Cl	5.62%	8.81%	12.6%	5.09%	61.2%	18.5%	inactive	inactive	0.235 µM (active)	0.372 µM (active)	0.235 µM (active)
